# The full list was thinned out, with hits kept by preference.
# CD40 NFkB inh: CD40 pathway inhibition in BL2 cells; BL2 NF-kB luciferase reporter, CD40L-induced, 4 h; inhibition, % at 10 µM; 83,000 tested, 0.94% active;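 active means mean inhibition of at least 50% with a set share of replicates also reaching that level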
# A number is an active result; - = inactive; [ ] = remark or other dose.
SMILES,CD40 NFkB inh
N#C[C@@H]1[C@H](c2ccccc2-c2ccccc2)[C@@H](CO)N1C(=O)NC1CCCCC1,-
O=C(NCc1ccc(F)cc1)[C@H]1[C@H](CO)[C@H]2Cn3c(cccc3=O)[C@@H]1N2Cc1cccnc1,-
CCc1cc2c(=O)c(-c3ccc4c(c3)OCCO4)coc2c(CN2CCCCC2C)c1O (stereo not drawn),32
COCCNC(=O)C[C@H]1C[C@H]2c3cc(NC(=O)CN(C)C)ccc3O[C@H]2[C@H](CO)O1,-
O=C(C[C@@H]1CC[C@@H]2[C@H](COC[C@H](O)CN2Cc2nccs2)O1)NCc1ccccc1Cl,-
Cc1cc(C(=O)N2CCN(c3ccccc3Cl)CC2)c(C)o1,78
CC(C)NC(=O)N(C)C[C@@H]1Oc2ccc(N)cc2CC(=O)N(C)C[C@H]1C,-
COc1ccccc1C(=O)OCC(=O)Nc1ccc(Cl)cn1,49
CCc1cnc(N2[C@H](CO)[C@@H](c3ccc(C#Cc4ccccc4F)cc3)[C@@H]2C#N)s1,-
CC(=O)NCCc1ccc(C(=O)COC(=O)c2ccco2)cc1,-
COc1cc(N2C(=O)C=CC2=O)ccc1N1C(=O)C=CC1=O,108.8
c1cc2c(cc1C1=Nn3c(nnc3C3CCCCC3)SC1)OCO2,-
Cc1ccc(S(=O)(=O)N[C@@H](Cc2ccccc2)C(=O)CCl)cc1,39.4
O=C(NC1CCCC1)N1CC(=O)N2[C@H](C1)[C@H](c1ccc(-c3cccc(F)c3)cc1)[C@@H]2CO,-
N#C[C@@H]1[C@@H](c2ccccc2)[C@@H](CO)N1C(=O)c1ccc2c(c1)OCO2,-
CCS(=O)(=O)N1CCCCN2[C@H](CO)[C@@H](c3ccc(-c4ccc(C#N)cc4)cc3)[C@H]2C1,-
C/C=C/c1ccc(C2[C@H]3CNC[C@@H]2N3C(=O)Nc2ccc(C(F)(F)F)cc2)cc1 (stereo partly drawn),-
CC(C)NC(=O)N(C)C[C@H]1Oc2ncccc2C(=O)N(C)C[C@@H]1C,-
C[C@H]1CN([C@@H](C)CO)C(=O)c2c(c3ccccc3n2C)-c2ccccc2CO[C@@H]1CN(C)S(=O)(=O)c1ccc([N+](=O)[O-])cc1,50[25 µM]
C[C@H](CO)N1C[C@H](C)[C@H](CN(C)S(=O)(=O)c2ccccc2)OCc2ccccc2-c2c(n(C)c3ccccc23)C1=O,-
CN(C)C(=O)c1cccc(-c2ccc([C@@H]3[C@@H](CO)N(C(=O)C4CCCC4)[C@H]3C#N)cc2)c1,-
CCCC#Cc1ccc([C@H]2[C@@H](CO)N(C(=O)NC(C)C)[C@H]2CNC(C)=O)cc1,-
COc1ccc(NC(=O)N[C@@H]2CC[C@H](CCNC(=O)CCN3CCCCC3)O[C@@H]2CO)cc1,-
CC(C)N1C(=O)/C(=C\c2nc3ccccc3c(=O)[nH]2)c2ccccc21,33
c1ccc(CCNc2nc(-c3ccccn3)nc3ccccc23)cc1,43.5
SMILES,CD40 NFkB inh
CCCCCCCCCCCC1C(=O)C(=O)CC(=O)C1=O,-
Cc1cc(=O)n(CC(=O)O)c2ccccc12,-
COc1cc(C(=O)O[C@H]2CC(C)=CC[C@@]3(C)CC[C@@](O)(C(C)C)[C@H]23)ccc1O,51.9
C1CCC(C(CC2CCCCN2)C2CCCCC2)CC1 (stereo not drawn),78
Nc1c(C(=O)N2CCOCC2)sc2nc3c(cc12)CCCC3,69
Cc1ccc(C(=O)NCCN(C)C)cc1C,-
COc1ccccc1-c1cn(CC[C@@H]2CC[C@@H](NC(=O)C3CCCC3)[C@H](CO)O2)nn1,-
C[C@H]1CC(=O)N[C@H](c2ccccc2)C/C=C\C[C@H](c2ccc3c(c2)OCO3)NC1=O,-
O=C(c1cc(-c2ccc3c(c2)OCO3)on1)N1CCCCC1,54
COc1ccc(S(=O)(=O)N(C)C[C@H]2OCCCC[C@H](C)Oc3ccc(NS(=O)(=O)c4ccc(Cl)cc4)cc3C(=O)N([C@H](C)CO)C[C@H]2C)cc1,-
CN1CCN(C(=O)c2cc3c(c(-c4cccc(C#CCC5CCCC5)c4)n2)[C@H](CCO)N(S(=O)C(C)(C)C)C3)CC1 (stereo partly drawn),-
O=C(COc1ccccc1)Nc1ccc(Cl)cn1,-
O=C(C[C@H]1C[C@@H]2c3cc(NC(=O)C4CCOCC4)ccc3O[C@@H]2[C@@H](CO)O1)NCc1cccnc1,-
COc1ccc2c3c(n(C)c2c1)[C@@H](CO)N(C(=O)c1ccc(F)cc1)CC31CN(C(=O)Nc2ccc(F)cc2)C1,-
CC(/C=C1\SC(=O)N(CCCC(=O)O)C1=O)=C\c1ccccc1,47.5
O=C(Cc1cccnc1)N1CC(=O)N2[C@H](C1)[C@@H](c1ccc(/C=C/c3ccccc3)cc1)[C@@H]2CO,-
Cc1ccccc1S(=O)(=O)/N=C(/Nc1nc2ccccc2s1)c1ccccc1,-
C/C=C/c1ccc([C@H]2[C@@H](CO)N(CCC(F)(F)F)[C@@H]2CNC(=O)C2CCC2)cc1,-
Cn1nc(-c2ccc(Cl)cc2)nc2c(=O)n(C)c(=O)nc1-2,84
O=C(NCCc1ccc2c(c1)OCCO2)c1cccc(S(=O)(=O)N2CCCC2)c1,43.1
CC(C)NC(=O)N(C)C[C@@H]1Oc2c(N)cccc2C(=O)N(C)C[C@@H]1C,-
Oc1ccc(CN2CCN(c3ccccc3)CC2)c2cccnc12,-
O=C(C1CC1)N1[C@@H](CO)[C@@H]2c3ccccc3N(S(=O)(=O)c3ccccc3)C[C@@H]21,-
CC(C)Sc1nc2ccccc2c(=O)[nH]1,-
COc1cccc(Nc2nc(C(N)COCc3ccccc3)cs2)n1 (stereo not drawn),-
SMILES,CD40 NFkB inh
O=[N+]([O-])c1ccc(O)c(Nc2ncnc3ccccc23)c1,-
Cc1cc(N)c(C)c([N+](=O)[O-])c1C,-
O=C(O/N=C(\c1ccccc1)c1ccccn1)c1cccc2ccccc12,-
Cc1nc(-c2ccc(F)cc2)c(CC(=O)N(C)CC(=O)Nc2ccccc2C(F)(F)F)s1,-
Cc1cc(C)nc(NC(N)=NCCc2ccccc2)n1,-
CCCNC(=O)N1[C@H](CNC(=O)CC)[C@@H](c2ccc(C3=CCCC3)cc2)[C@@H]1CO,-
O=C(c1cccnc1)N1C[C@@H]2[C@H](c3ccccc31)[C@@H](CO)N2CC1CCCCC1,-
O=C(Nc1ccc2[nH]ccc2c1)c1cccs1,-
CNC[C@H]1Oc2ccc(N(C)C)cc2C(=O)N(C)C[C@@H]1C,-
O=C(O)[C@@H]1[C@@H](CO)[C@@H]2Cn3c(ccc(-c4cncnc4)c3=O)[C@@H]2N1C(=O)C1CCC1,-
Cc1ccc(OCCCCn2cnc3ccccc32)cc1,-
CC(=O)NCCc1ccc(C(=O)COC(=O)C2CCCCC2)cc1,54
CN(C)C(=O)c1ccc(-c2ccc([C@@H]3[C@H](C#N)N(C(=O)C4CCCC4)[C@H]3CO)cc2)cc1,-
C=C(CN(C)C)C(=O)c1ccc(C)cc1C,92.8
COc1ccc2c3c([nH]c2c1)[C@@H](CO)N(C)CC31CCN(C(=O)c2ccccc2F)CC1,-
O=C(O)c1cc2ccccc2c2c1C(=O)c1ccccc1-2,-
COc1ccc2c3c([nH]c2c1)[C@@H](CO)N(C(=O)Nc1ccc(F)cc1)CC31CN(S(=O)(=O)c2ccc(C)cc2)C1,-
O=C(O)CCN1C(=O)/C(=C\c2ccncc2)SC1=S,-
CO[C@H]1CN(C)C(=O)c2cc(NC(=O)c3ccc(F)cc3)ccc2OC[C@@H](C)N(C(=O)CC2CC2)C[C@H]1C,-
COc1ccccc1CNC(=O)C[C@@H]1C[C@H]2c3cc(NC(=O)C4CCC4)ccc3O[C@H]2[C@H](CO)O1,-
O=C1CCCc2cnnn2COCCN1,-
N#C/C(=C(\N)Sc1ccc(N)cc1)c1ccccc1C(F)(F)F,-
CN(Cc1ccccc1)C(=O)C(Cc1ccc2ccccc2c1)NC(=O)C1CCCN1C(=O)Nc1ccccc1[N+](=O)[O-] (stereo not drawn),-

# Compound activity from PubChem BioAssay.
